Measured values: PubChem BioAssay AID372 (MTDP, 2006)
Among all 100,000 compounds or so, about 770 (0.77%) were called active. The list comes from a sample in which actives are over-represented; it also holds similar structures and randomly drawn compounds. Unmarked numbers belong to inactive results. Rule as the data show it: active = inhibition above about 50%; inactive = the rest.

molecular target: Gag-Pol polyprotein (Human immunodeficiency virus type 1 group M subtype B (isolate HXB2)) (UniProt P04585); assay: RNase H inhibition, HIV 1 Gag Pol polyprotein, FRET biochemical assay, screening (AID 372); settings: HIV-1 RT RNase H, FRET RNA/DNA substrate fluorescence; at 10 µM; hits give high values

Q: `COc1ccc(N2C(=O)/C(=C\c3ccc(O)c(O)c3)SC2=S)cc1` was tested. Which inhibition did it give?
A: 77% (active)

Q: For `CC(=O)Nc1ccc(NC(=O)c2cccc3ccccc23)cc1`, which inhibition is on record?
A: 32%

Q: How did the inhibition turn out when `Cc1cccc(N2C(=O)/C(=C/c3cccn3-c3ccccc3)C(=O)NC2=S)c1C` was run?
A: 30%

Q: With `N#C/C(=C\c1ccccc1OCCOc1ccc([N+](=O)[O-])cc1)C(N)=O` as the compound, how does the inhibition read?
A: 57% (active)

Q: `CC(CO)(CO)N=Cc1c(O)n(-c2ccccc2)c(=S)[nH]c1=O` was tested. Which inhibition did it give?
A: 0%

Q: With `CC(C)=NNC(=O)/C(=C/C=C/c1ccccc1)NC(=O)c1ccccc1` as the compound, how does the inhibition read?
A: 7%

Q: `O=C(/C(=C/c1ccccc1)c1nc2ccccc2[nH]1)c1ccccc1` was tested. Which inhibition did it give?
A: 6%

Q: For `CCCCOc1ccc(C(=O)Nc2ccc3c(c2)C(=O)c2ccccc2C3=O)cc1`, which inhibition is on record?
A: 40%

Q: How did the inhibition turn out when `CCCCn1c(/N=C/c2nc3ccccc3n2C)nc2ccccc21` was run?
A: 5%

Q: How did the inhibition turn out when `CCNC(=O)/C(C#N)=C/c1ccc(O)c(OCC)c1` was run?
A: 6%

Q: With `COc1cc(-c2csc(/C(C#N)=C/Nc3cccc(F)c3)n2)ccc1O` as the compound, how does the inhibition read?
A: 57% (active)

Q: How did the inhibition turn out when `CNC(=O)OCCc1ccc(-c2ccccc2)o1` was run?
A: 4%

Q: With `CCc1ccccc1N/C=C(\C#N)c1nc(-c2ccc(Cl)cc2)cs1` as the compound, how does the inhibition read?
A: 8%

Q: How did the inhibition turn out when `O=C(Nc1nnc(CSCc2ccccc2Cl)s1)Nc1ccc(Cl)cc1Cl` was run?
A: 46%

Q: Which inhibition does the source give for `CCOc1cc(/C=C2\SC(=S)N(C)C2=O)ccc1O` here?
A: 22%

Q: `O=[N+]([O-])c1cccc(-n2nncc2C23CC4CC(CC(C4)C2)C3)c1` was tested. Which inhibition did it give?
A: 19%

Q: `Cc1ccccc1N=C(NOCc1ccc(Cl)cc1Cl)c1nonc1N` was tested. Which inhibition did it give?
A: 13%

Q: How did the inhibition turn out when `CC(c1ccccc1)C1CC(=O)N(c2ccccc2)C1=O` (centres undefined) was run?
A: 0%

Q: Which inhibition does the source give for `O=C(/C=C/c1ccc2c(c1)OCO2)Nc1ccccn1` here?
A: 6%

Q: Which inhibition does the source give for `O=C(NC(=S)Nc1cc([N+](=O)[O-])ccc1Cl)c1ccccc1Br` here?
A: 18%

Q: For `CCOc1ccc(-c2nc3cc(NC(=S)NC(=O)c4ccccc4Br)ccc3o2)cc1`, which inhibition is on record?
A: 20%

Q: With `CCC(=O)Nc1ccc(NC(=O)COc2ccc(Cl)cc2Cl)cc1` as the compound, how does the inhibition read?
A: 27%

Q: For `O=[N+]([O-])c1ccc(Cl)cc1NC(c1ccccc1)c1ccccc1`, which inhibition is on record?
A: 12%

Q: `O=C(CN1C(=O)/C(=C/c2ccccc2Cl)SC1=S)Nc1nccs1` was tested. Which inhibition did it give?
A: 14%

Q: With `Cc1ccc(C(=O)Nc2ccc3oc(-c4ccccc4Cl)nc3c2)cc1[N+](=O)[O-]` as the compound, how does the inhibition read?
A: 55% (active)

Q: How did the inhibition turn out when `COC(=O)c1cccc(NC(=O)COc2ccc(Br)c(C)c2)c1` was run?
A: 3%

Q: `Cc1cc(=O)[nH]c(N/N=C/c2cccnc2)n1` was tested. Which inhibition did it give?
A: 0%

Q: With `CC(C)(C)c1ccc(Oc2ccc3noc4c3c2C(=O)c2ccccc2-4)cc1` as the compound, how does the inhibition read?
A: 50% (active)

Q: With `NS(=O)(=O)c1ccc(CCNC(=O)/C=C/c2cccc([N+](=O)[O-])c2)cc1` as the compound, how does the inhibition read?
A: 4%

Q: `N#C/C(=C\c1cccc(Br)c1)c1nc(-c2cccc([N+](=O)[O-])c2)cs1` was tested. Which inhibition did it give?
A: 22%

Q: With `COc1ccc(C(=O)NC(=S)Nc2ccc3oc(-c4ccccc4)nc3c2)cc1Br` as the compound, how does the inhibition read?
A: 47%

Q: How did the inhibition turn out when `CCOc1ccccc1OCCCCOc1cc(C)ccc1Cl` was run?
A: 5%

Q: `Cc1ccc(-c2nc3cc(NC(=O)/C=C/c4ccco4)ccc3o2)cc1` was tested. Which inhibition did it give?
A: 12%

Q: `COc1cc(N/C=C(/C#N)c2nc(-c3ccc(OC)c(OC)c3)cs2)c(OC)cc1Cl` was tested. Which inhibition did it give?
A: 48%

Q: How did the inhibition turn out when `COc1ccc(-n2nc3ccc(NC(=O)c4ccc(C)c(C)c4)cc3n2)cc1` was run?
A: 8%

Q: With `CC(C)c1ccc(OCC(=O)Nc2ncc(S(=O)(=O)c3ccc([N+](=O)[O-])cc3)s2)cc1` as the compound, how does the inhibition read?
A: 58% (active)

Q: `Cc1c(O)ccc2c(=O)c(-c3ccccc3Cl)coc12` was tested. Which inhibition did it give?
A: 9%

Q: For `O=C(Cc1ccc(Cl)cc1)Nc1ccc2nn(-c3ccc(F)cc3)nc2c1`, which inhibition is on record?
A: 41%

Q: How did the inhibition turn out when `Cc1ccc(Cc2cnc(NC(=O)c3ccc(Br)cc3)s2)cc1` was run?
A: 0%

Q: `COc1ccc(C(=O)Nc2ccc3oc(-c4ccccc4)nc3c2)cc1Cl` was tested. Which inhibition did it give?
A: 4%

Q: `O=C1NC(=O)/C(=C\c2ccc(-c3ccc(C(=O)O)cc3)o2)S1` was tested. Which inhibition did it give?
A: 6%

Q: Which inhibition does the source give for `NC(=O)c1c(N)sc2c1CCCCCC2` here?
A: 20%

Q: `O=C1C=CC(=NS(=O)(=O)c2cc(Cl)ccc2Cl)C=C1` was tested. Which inhibition did it give?
A: 46%

Q: Which inhibition does the source give for `COC(=O)c1ccc(/C=C2\N=C(c3ccc(F)cc3)OC2=O)cc1` here?
A: 0%

Q: With `Cc1nc2ccccn2c1C(=O)N/N=C\c1ccccc1[N+](=O)[O-]` as the compound, how does the inhibition read?
A: 9%

Q: Which inhibition does the source give for `COc1ccc(/C=C2/C(=O)NC(=O)N(Cc3ccco3)C2=O)c2ccccc12` here?
A: 48%

Q: Which inhibition does the source give for `CS(=O)(=O)N(CC(=O)Nc1cccc2ccccc12)c1cccc(Cl)c1` here?
A: 10%

Q: Which inhibition does the source give for `CC1=NN(c2ccc(S(N)(=O)=O)cc2)C(=O)/C1=C\c1ccc(-c2ccc(C(=O)OC(C)C)cc2)o1` here?
A: 25%

Q: How did the inhibition turn out when `O=C(N/N=C/c1ccc(Cl)c([N+](=O)[O-])c1)c1ccc(O)cc1` was run?
A: 22%

Q: For `CCn1c2ccccc2c2cc(CN3CCC(C)CC3)ccc21`, which inhibition is on record?
A: 7%

Q: With `CC(=O)c1ccc(-n2c(C)ccc2C)cc1` as the compound, how does the inhibition read?
A: 0%

Q: With `CSc1ccc(/C=C2\C(=O)NC(=O)N(c3ccc(Br)c(C)c3)C2=O)cc1` as the compound, how does the inhibition read?
A: 0%

Q: How did the inhibition turn out when `O=C1NC(=O)N(Cc2ccccc2)C(=O)/C1=C/c1ccc(-c2cccc([N+](=O)[O-])c2)o1` was run?
A: 38%

Q: For `Cc1ccc(NC(=O)c2c(NC(=O)c3ccc([N+](=O)[O-])cc3)sc3c2CCCC3)cc1`, which inhibition is on record?
A: 0%

Q: How did the inhibition turn out when `CCOc1cc(C(=S)N2CCOCC2)cc(Br)c1O` was run?
A: 13%

Q: `Cc1ccc(S(=O)(=O)Oc2ccc(/C=C3\SC(=S)NC3=O)cc2)cc1[N+](=O)[O-]` was tested. Which inhibition did it give?
A: 57% (active)

Q: With `CCOC(=O)C1=C(C)N=c2s/c(=C\c3ccc(Br)cc3)c(=O)n2C1c1ccc(OC)c(OC)c1` (centres undefined) as the compound, how does the inhibition read?
A: 0%

Q: With `COc1ccc(OCC(=O)Nc2ccc3oc(-c4cccc(I)c4)nc3c2)cc1` as the compound, how does the inhibition read?
A: 53% (active)

Q: `O=C(N/N=C/c1cc([N+](=O)[O-])ccc1Cl)c1ccc(O)c(O)c1` was tested. Which inhibition did it give?
A: 63% (active)

Q: Which inhibition does the source give for `Cc1ccc2oc(-c3ccc(NC(=O)c4cccnc4)cc3O)nc2c1` here?
A: 21%

Q: `COC(=O)CCCCCN1C(=O)c2ccccc2C1=O` was tested. Which inhibition did it give?
A: 6%

Q: For `COc1cc(OC)c(/C=C2\C(=O)NC(=S)N(c3cccc(Cl)c3)C2=O)cc1Br`, which inhibition is on record?
A: 9%

Q: For `COc1ccc(Nc2ccc(C(F)(F)F)cc2[N+](=O)[O-])cc1`, which inhibition is on record?
A: 7%

Q: For `CCOc1ccccc1NC(=O)CCCN1C(=O)/C(=C/c2ccc(C)cc2)SC1=S`, which inhibition is on record?
A: 27%
